Test results reported in PubChem BioAssay AID588783 (NMMLSC, 2011).
Measured potencies and affinities stand elsewhere. Active and inactive are the calls of the source.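 How the source made its calls: active means inhibition of specific binding of 40% or more; inactive means inhibition of specific binding below 40%.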

The compounds below were run on beta-arrestin 1 peptide binding to AP-2 beta2-adaptin appendage (human) (assay: inhibitors of arrestin peptide binding to AP2, dose response, biochemical, cherry pick 1, beta2-adaptin appendage, flow cytometry (AID 588783)). Conditions: Bead flow cytometry, FITC-arrestin peptide binding GST-AP2; at 9.12 µM; stronger effect = higher value.

Inhibition of specific binding, inactive:
O=C(NCC1COc2ccccc2O1)c1ccc(NC(=O)C(c2ccccc2)c2ccccc2)cc1 (stereo unspecified) 7%, COc1cc(C2Nc3cccc4cccc(c34)N2)cc(OC)c1O 12%, CN1c2ccccc2N(C)C1(C)c1ccccc1 3%, COC(=O)c1ccccc1N/C=C1\CCc2c(c(C)nn2-c2ccccn2)C1=O 7%, Cc1nn(-c2ccccn2)c2c1C(c1ccsc1)C1=C(CCCC1=O)N2 (stereo unspecified) 12%, Nc1c(C(=O)NC2CC2)sc2nc3c(c(-c4ccco4)c12)CC/C3=C/c1ccco1 22%
